Test results reported in PubChem BioAssay (NCI).
The panel holds about 79,000 compounds, 15% with a hit somewhere; the sample as a whole holds those more often. Unmarked numbers belong to inactive results. Activity calls are given as the source filed them. Rule as the data show it: active = growth inhibition above about 70%; inactive = the rest.

What was measured:
[1] = NCI Yeast Anticancer Drug Screen. Data for the rad50 strain (AID 155);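 also: 0% = growth of vehicle-only cultures of the same strain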; settings: S. cerevisiae rad50 strain growth inhibition; at 50.0 µM; active compounds read high
Outline: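 Growth of the mutant yeast was measured after compound exposure and referenced to vehicle-treated cultures.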

[2] = NCI Yeast Anticancer Drug Screen. Data for the mec2-1 strain (AID 157); settings: S. cerevisiae mec2-1 strain, at 50.0 µM, active compounds read high
Outline: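 mec2-1 yeast strain, carrying an alteration in DNA damage repair or cell cycle control, was exposed to compounds; growth inhibition was measured relative to vehicle-treated controls.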

[3] = NCI Yeast Anticancer Drug Screen. Data for the sgs1 mgt1 strain (AID 161);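 also: 0% = growth of cultures given vehicle only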; settings: S. cerevisiae sgs1 mgt1 strain, at 50.0 µM, active compounds read high
Outline: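 Compounds are added to genetically altered yeast, and growth is compared with cultures given vehicle alone to give percent inhibition.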

[4] = NCI Yeast Anticancer Drug Screen. Data for the cln2 rad14 strain (AID 165);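 also: 0% = growth equal to vehicle treated cultures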; settings: S. cerevisiae cln2 rad14 strain, at 50.0 µM, active compounds read high
Outline: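 Yeast carrying cln2 and rad14 alterations (cell cycle control and DNA damage repair) were exposed to compounds. Growth inhibition was measured against vehicle-treated controls.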

[5] = NCI Yeast Anticancer Drug Screen. Data for the bub3 strain (AID 167); settings: S. cerevisiae bub3 mutant strain, at 50.0 µM, active compounds read high
Outline: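 Whole-cell yeast assay. The mutant strain was incubated with compounds, and growth inhibition was determined by comparison with vehicle-treated cells.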

[6] = NCI Yeast Anticancer Drug Screen. Data for the mlh1 rad18 strain (AID 175); settings: S. cerevisiae mlh1 rad18 strain growth inhibition; at 50.0 µM; active compounds read high
Outline: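 Growth inhibition of the yeast strain was measured after compound exposure and expressed relative to vehicle-treated controls. The strain carries defined defects in DNA damage repair.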

Row | Compound | growth inhibition [1] | growth inhibition [2] | growth inhibition [3] | growth inhibition [4] | growth inhibition [5] | growth inhibition [6]
1 | NCCCOCCO | -2.9% | -0.5% | -8.4% | 8.3% | 16.4% | 4.35%
2 | C/C(=C\c1ccccc1)C(O)S(=O)(=O)O (stereo unspecified) | 4.5% | -0.35% | -2.9% | 11.9% | -12.1% | -4.55%
3 | COC1OC(CO)C(O)C2OCCOCCOC3C(OC)OC(CO)C(O)C3OCCOCCOC12 (stereo unspecified) | -2.65% | -4.4% | 5.9% | -7.7% | -0.5% | 18.5%
4 | OC(c1ccccc1)c1ccc2c(c1)CCC2 (stereo unspecified) | 3.55% | -8.65% | -6.1% | -25.1% | -18% | 5.3%
5 | CCC1(C)OC(C)CC(C)(C)O1 (stereo unspecified) | 0.65% | -22.9% | -25.4% | -0.25% | -12.6% | 0%
6 | COc1cccc(C2NC(=O)c3c(n[nH]c3N)S2)c1O (stereo unspecified) | -14.8% | -43.4% | -10.5% | -6.55% | 5.85% | -40.1%
7 | c1ccc(CCOC(c2ccccc2)(c2ccccc2)c2ccccc2)cc1 | -11.2% | -9.25% | 0.3% | -61.6% | -10.4% | -26.2%
8 | CCCCCCCCCC[C@@H](OC(C)=O)[C@@H]1CC[C@@H]([C@@H]2CC[C@@H]([C@@H](O)CC#C/C=C/CCCCCCC[C@@]3(Sc4ccccc4)C[C@H](C)OC3=O)O2)O1 | -27.9% | -8.2% | -16.1% | 4.25% | -15.3% | -12.1%
9 | CNC(=O)OC(COC)CN1CCN(c2ccccc2C)CC1 (stereo unspecified) | -25.8% | -47.8% | -10.6% | -1.25% | -8.3% | -6.5%
10 | CCOP(=O)(OCC)OC1CC(n2cnc3c(N(CC)CC)ncnc32)OC1CO[Si](C)(C)C(C)(C)C (stereo unspecified) | 19.1% | 8.65% | 54% | 38.8% | 47.9% | -16.1%
11 | CCc1cc2c(cc1C(=O)/C=C\c1cccc3ccccc13)C(C)(C)CCC2(C)C | 13.1% | -5.35% | 8.15% | -20.1% | -3.5% | 15%
12 | Cc1ccccc1S(=O)(=O)OC1NS(=O)(=O)c2ccccc21 (stereo unspecified) | 15.8% | -1% | -36.9% | -15.6% | -23.3% | 2.9%
13 | Cc1cccc(-n2c(N)c(-c3nc4ccccc4[nH]3)sc2=S)c1 | 6.7% | -11.9% | 13.4% | 10.2% | 3.4% | 2.6%
14 | Cc1ncc([N+](=O)[O-])n1CC[N+](C)([O-])CCCCn1ccnc1[N+](=O)[O-] (stereo unspecified) | 16.9% | -20.6% | 20.6% | -41.5% | -3.95% | -9%
15 | C(CC1CCNCC1)CC1CCNCC1 | -39.7% | -19.1% | -20.3% | -23.8% | 12.2% | -64.7%
16 | O=[N+]([O-])c1ccc2nc(Cl)n[n+]([O-])c2c1 | 88.7% (active) | 93% (active) | 91.5% (active) | 89.3% (active) | 91.1% (active) | 91.8% (active)
17 | c1cnc(NC(Nc2cnccn2)C2CCCCC2)cn1 | -2.25% | -1.55% | -6.6% | -20.9% | 4.25% | 1.35%
18 | NC(Cc1ccc(O)cc1)C(=O)OCc1ccccc1 (stereo unspecified) | -6.45% | 0.5% | 15.1% | -11.2% | 34.2% | -3.75%
19 | Oc1ccc(C2SCc3nc4ccccc4n32)cc1 (stereo unspecified) | -7.85% | -17.9% | -35.9% | -7.3% | -45.1% | -25.1%
20 | CCNC(=O)NCc1cccc2ccccc12 | -0.05% | -8.15% | -7.15% | -74.2% | 5.15% | -1.6%
21 | CCOc1c(N=Nc2cccc(Cl)c2)c(-c2ccccc2)nn1C(N)=S | -3.4% | -10.3% | -24.2% | 2.15% | 35.5% | 20.8%

Row | Compound | growth inhibition [1] | growth inhibition [2] | growth inhibition [3] | growth inhibition [4] | growth inhibition [5] | growth inhibition [6]
22 | C#CCC(C)(C)C(N)=O | -10.7% | -6.85% | 3.4% | -35.8% | -6.05% | -8.5%
23 | CCCCCCCCCSCCS | -14.1% | 7.4% | 2% | -16.2% | -19.4% | -22.2%
24 | C/C(=N\NC(=S)Nc1ccc(S(=O)(=O)O)cc1)c1ccccn1 | 21.3% | 18.4% | 34.5% | 19.1% | 33.2% | 50.5%
25 | C/C(=N\N=C(N)N)C(CN(CC(C)C)CC(C)C)C(=O)Nc1ccc(C)cc1C (stereo unspecified) | 7.6% | 6.55% | 10.3% | 38.3% | -3.85% | 13.8%
26 | C[n+]1c(-c2ccc(Cl)c(Cl)c2)c2cc(N)ccc2c2ccccc21 | 14.9% | -22.6% | 30.6% | 3.9% | 7.2% | 14.4%
27 | CCN1C(=NCCO)NS(=O)(=O)c2ccccc21 | -17.2% | 3.4% | -25.4% | -1.95% | -24.6% | 0.35%
28 | CCOC(=O)C1=C(c2ccccc2)NC(c2ccccc2)=C(C(=O)OCC)c2c1c(=O)cc[nH]c2=O | -19.6% | 1.45% | 18.1% | 18.2% | -9.9% | 2.35%
29 | Nc1ccc(S(=O)(=O)/N=C(\NS(=O)(=O)c2ccc(N)cc2)c2ccccc2)cc1 | 15.7% | 0.65% | 12.2% | 16.2% | 5.85% | 1.45%
30 | CC(=O)OCC1OC2OC(C)(C)OC2C1NC(=O)C(F)(F)F (stereo unspecified) | 16.5% | -2.5% | -8.15% | 10.3% | -5.6% | 9.25%
31 | CC12CCCCC1CC(=O)/C(=C\O)C2 (stereo unspecified) | 12.7% | 15.1% | 17.9% | -29.1% | -11.3% | 14%
32 | CN(C)C(=O)c1cc2ccccc2[nH]1 | 28.9% | 16.4% | 6.7% | 12.8% | 3.75% | 20.2%
33 | CCCCCOC(c1cc2c(cc1Br)OCO2)C(C)Br (stereo unspecified) | 8.9% | 22.1% | 10.8% | 19.4% | 22.8% | 13.5%
34 | Oc1c(Cl)cc(Cl)cc1C1Nc2ccccc2-n2cccc21 (stereo unspecified) | -5.2% | -11.8% | 0.4% | 8.95% | 9.25% | 8.2%
35 | NCCN.O=C([O-])CN1CCOCC1.[OH-].[Pt+4] | 8.9% | -5.25% | -29.9% | -17.9% | -13.7% | -19.9%
36 | CCCCCCC(=O)C/C(CCC(=O)N(Cc1ccccc1)Cc1ccccc1)=N\NC(N)=O | -6.65% | 2.75% | -14.8% | 3.75% | -6.65% | -20.8%
37 | Cc1ccc(NC(=O)c2ccco2)c(C)c1 | -2.3% | -2.55% | 5.05% | 2.65% | 8.4% | -3.1%
38 | CC(C)N(CCN1CCCCC1)c1ccccn1 | -0.9% | 18.2% | 7.2% | -75.5% | 10.3% | 14.9%
39 | C=C1C(=O)OC2CC(C)C3CC(O)OC(OCC)C3(C)CC12 (stereo unspecified) | 24.1% | 20.3% | 12.4% | 22.8% | 32.2% | -16.8%
40 | N#C[C@H](c1nc2ccccc2s1)c1nc2ccccc2nc1Cl | 4.95% | 6.85% | 22.4% | 1.45% | 5.15% | 5.25%
41 | COc1ccc(-c2cc(=O)c3cc(O)ccc3o2)c(OC)c1OC | 8% | 16% | 11.4% | -6.95% | -6.5% | -10.8%
